Consider 16 compounds from PubChem BioAssay.

Active and inactive are the calls of the source.

The target of one test is Albumin (Bos taurus) (UniProt P02769). Kind of test: bovine serum albumin binders on microarray, profiling panel, artefact control for SMM control protein annotation, biochemical, small-molecule microarray, Alexa647 label, 635/667 nm fluorescence (AID 1118).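 Note: score merges 667 nm emission intensity and signal-to-noise per printed compound spot.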 As to conditions: BSA-A647 binding, fluorescence 635 nm, higher = more signal.
Sequence of Albumin (Bos taurus) (P02769 whole entry, looked up): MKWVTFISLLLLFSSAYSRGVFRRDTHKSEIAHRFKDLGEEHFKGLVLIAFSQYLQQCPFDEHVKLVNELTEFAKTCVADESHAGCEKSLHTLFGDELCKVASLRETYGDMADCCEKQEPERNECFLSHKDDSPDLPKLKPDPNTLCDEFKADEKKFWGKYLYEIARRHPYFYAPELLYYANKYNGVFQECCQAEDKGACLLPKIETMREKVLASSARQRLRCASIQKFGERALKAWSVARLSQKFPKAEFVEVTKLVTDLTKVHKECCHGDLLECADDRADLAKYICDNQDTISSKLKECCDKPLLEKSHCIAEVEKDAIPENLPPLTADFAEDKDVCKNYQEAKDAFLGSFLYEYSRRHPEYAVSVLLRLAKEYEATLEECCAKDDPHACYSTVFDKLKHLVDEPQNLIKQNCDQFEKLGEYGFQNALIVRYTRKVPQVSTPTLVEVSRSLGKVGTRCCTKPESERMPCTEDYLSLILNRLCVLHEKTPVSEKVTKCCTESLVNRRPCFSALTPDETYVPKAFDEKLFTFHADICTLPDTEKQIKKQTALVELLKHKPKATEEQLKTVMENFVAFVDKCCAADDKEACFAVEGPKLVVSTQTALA
Test [1] is described as follows: small-molecule microarray binders of probe aXIP, primary screen, biochemical, NeuroSMM set, 635/667 nm fluorescence (AID 1119).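 Note: probe is the protein aXip251-270 applied at 1 µg/mL to compound-printed slides; binding of probe to printed compounds measured as 667 nm fluorescence plus signal to noise.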 As to conditions: higher = more signal, called active from +8 up or from −8 down.
Test [2] in a line: small-molecule binders of probe aNOTCH3, primary screen, biochemical, small-molecule microarray, 635/667 nm fluorescence (AID 1120).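 Note: probe is a biotin-tagged antibody raised against NOTCH3 rather than NOTCH3 protein; score merges spot fluorescence near 667 nm with spot signal to noise.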 The settings on record: higher = more signal.
Test [3] can be described thus: small-molecule binders of probe aNOTCH2, primary screen, biochemical, small-molecule microarray, 635/667 nm fluorescence (AID 1121).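 Note: score merges feature fluorescence read at 667 nm with its signal to noise.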 As to conditions: higher = more signal.
The target in test [4] is Carbonic anhydrase 2 (Homo sapiens) (UniProt P00918). Kind of test: CAII small-molecule binders, profiling panel, biochemical, small-molecule microarray, Alexa647-labelled CAII (AID 1122). The settings on record: CAII-A647 binding fluorescence, higher = more signal.
A short description of test [5]: COS7 lysate on small-molecule microarray, probe aHis, 635 nm (AID 1123).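 Note: z-score combines 667nm fluorescence intensity with signal-to-noise per printed compound spot.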 The settings on record: COS7 cell lysate, fluorescence, higher = more signal.
A short description of test [6]: compound binding in COS7 lysate, probe aLAP1, primary screen, cell lysate, small-molecule microarray (AID 1124).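 Note: lysate comes from COS7 cells expressing LAP1 and is applied at 0.3 µg/mL; score merges spot fluorescence near 667 nm with signal-to-noise over triplicate slides.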 As to conditions: probe aLAP1, fluorescence, higher = more signal.
The test system of another test is Sam68 (KHDRBS1). Kind of test: Sam68 small-molecule binders, primary screen, biochemical, small-molecule microarray, 635 nm fluorescence (AID 1125).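 Note: score merges 667 nm channel intensity with signal to noise over triplicate slides.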 As to conditions: small-molecule microarray binding, higher = more signal.
The subject of test [7] is Chordin-like protein 2 (CHRDL2). Kind of test: CHRDL2 small-molecule binders, primary screen, biochemical, small-molecule microarray, 635 nm fluorescence (AID 1126).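 Note: printed compound slides probed with Chrdl2 protein at 4 µg/mL for 1 h at 4 C; score merges 667 nm emission intensity with signal to noise over three replicate slides.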 As to conditions: small-molecule microarray binding, fluorescence 635 nm; higher = more signal.
Test [8] has as its target Concanavalin-A (Canavalia ensiformis) (UniProt P02866). Kind of test: ConA small-molecule binders, primary screen, artefact control for SMM control protein annotation, biochemical, small-molecule microarray, Alexa647 label, 635 nm (AID 1127).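 Note: z combines 667 nm emission intensity with signal-to-noise across three replicate slides.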 As to conditions: ConA-A647 binding fluorescence, higher = more signal.

Sequence of Concanavalin-A (Canavalia ensiformis) (P02866 whole entry, looked up): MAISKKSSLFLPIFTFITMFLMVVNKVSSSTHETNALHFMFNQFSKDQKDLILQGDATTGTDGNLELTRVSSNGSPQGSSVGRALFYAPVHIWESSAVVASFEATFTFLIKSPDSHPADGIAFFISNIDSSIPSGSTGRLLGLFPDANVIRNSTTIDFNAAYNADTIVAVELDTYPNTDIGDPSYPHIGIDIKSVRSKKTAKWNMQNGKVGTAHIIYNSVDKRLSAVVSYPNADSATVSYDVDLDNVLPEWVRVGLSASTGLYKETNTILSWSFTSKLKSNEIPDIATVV

With `CC(C)(C)OC(=O)CC[C@]1(C(=O)N2CCOCC2)COC(c2ccc(OCCCO)cc2)=N1`, the composite z-score with Albumin (Bos taurus) was 0.947; in [2], -0.0387; in test [3], -0.129; in test [4] it was 0.853; in [5], 2.85; in [6], -0.494. Moreover, the values for the composite z-score (in the test with Sam68 (KHDRBS1); in [7]; in test [8]) were 0.836, -1.17 and 0.0647, respectively. Further, the composite Z-score in test [1] is -0.124 (inactive).

Take `C=CCOC(=O)[C@H]1[C@@H]2C(=O)O[C@@H](c3ccccc3)[C@@H](c3ccccc3)N2[C@@H](c2ccc(OCCOC(=O)[C@@H]3C[C@@H]4C(=O)N[C@@H](Cc5ccccc5)C(=O)N4[C@@H]3c3ccc(O)cc3)cc2)[C@]12C(=O)Nc1ccc(I)cc12`: the composite z-score in the test with Albumin (Bos taurus) is -0.257; in test [2], 0.698; in test [3] it was -0.092; in test [4] it was 0.218; in test [5], 1.33; in test [6], -0.052. Also, the composite z-score with Sam68 (KHDRBS1) amounted to 1.16; in test [7], 0.915; in test [8], 0.92. For the same compound, the composite Z-score in [1] is 0.661 (inactive).

In the case of `CN1C(=O)C2C(C1=O)C1C=C(CCCO)C2C(C2CC2)N1C` (stereo not given), the composite z-score was 0.913 in the test with Albumin (Bos taurus); -0.16 in [2]; -0.149 in test [3]; 0.839 in test [4]; 0.746 in test [5]; -0.67 in test [6]. Further, the composite z-score is -0.293 with Sam68 (KHDRBS1), -0.338 in test [7] and -1.39 in test [8]. In addition, in [1], the composite Z-score was 0.178 (inactive).

For `CCOC(=O)C[C@H]1[C@H](OC(=O)c2cc3ccccc3oc2=O)[C@@H](NC(=O)c2ccc(-c3ccccc3)cc2)c2cc(OCCCO)ccc2N1C(=O)Cc1ccc(OC)cc1`, the composite z-score is 0.0146 with Albumin (Bos taurus); 0.213 in test [2]; -0.0578 in [3]; 0.383 in test [4]; 1.07 in test [5]; 0.774 in test [6]. Moreover, the composite z-score was determined as 0.864 with Sam68 (KHDRBS1), 0.346 in [7] and 0.833 in test [8]. In addition, the composite Z-score in test [1] was 0.243 (inactive).

In the case of `C=CC[C@H](O)c1ccc(O)c(F)c1`, the composite z-score with Albumin (Bos taurus) was -0.394; in [2], -0.849; in test [3] it was -0.157; in test [4] it was 0.828; in test [5] it was -0.268; in [6] it was -0.0732. The composite z-score in the test on Sam68 (KHDRBS1) was -1.45; in [7] it was -2.24; in [8] it was -1.09. For the same compound, the composite Z-score in [1] is 0.404 (inactive).

Consider `COCCOC(=O)N1C(=O)[C@@]2(c3cc(C#CC4=CCCCC4)ccc31)[C@H](C(=O)N1CCCCCCC1)[C@H]1C(=O)O[C@H](c3ccccc3)[C@H](c3ccccc3)N1[C@@H]2c1ccccc1OCCO`, for which the composite z-score worked out at 0.321 in the test with Albumin (Bos taurus); 0.733 in test [2]; 0.0596 in test [3]; 0.522 in [4]; 1.58 in test [5]; 1.2 in test [6]. Further, the composite z-score in the test on Sam68 (KHDRBS1) worked out at 1.3; in test [7] it was 0.6; in test [8] it was 1.11. Further, the composite Z-score in test [1] was 0.496 (inactive).

As for `COc1cccc(C)c1NC(=O)O[C@H]1[C@H](OC(=O)Nc2ccccc2)[C@@H](OC(=O)Nc2ccccc2)[C@@H](OC)O[C@@H]1CO`, the composite z-score was 0.541 with Albumin (Bos taurus); 0.163 in test [2]; -0.0811 in test [3]; 0.461 in test [4]; 2.66 in test [5]; 0.665 in test [6]. The composite z-score in the test on Sam68 (KHDRBS1) came to 1.29; in [7], 0.174; in test [8], 1.08. For the same compound, the composite Z-score in test [1] is -0.376 (inactive).

For `[N-]=[N+]=NCc1ccccc1C[C@@]1(C(=O)NCCN2CCOCC2)N=C(c2ccc(OCCCO)cc2)O[C@@H]1c1ccccc1`, the composite z-score was 0.818 with Albumin (Bos taurus); 0.307 in test [2]; -0.106 in test [3]; 0.655 in [4]; 2.77 in test [5]; 0.136 in [6]. The values for the composite z-score (with Sam68 (KHDRBS1); in test [7]; in test [8]) were 1.19, -0.879 and 0.944, respectively. The composite Z-score in test [1] is 1.03 (inactive).

In the case of `[N-]=[N+]=Nc1ccccc1C[C@]1(C(=O)N2CCCCC2)N=C(c2ccc(OCCCO)cc2)O[C@H]1c1ccccc1`, the composite z-score was determined as 0.737 with Albumin (Bos taurus); 0.196 in test [2]; 0.179 in test [3]; 0.708 in [4]; 1.52 in test [5]; 0.121 in [6]. Besides, the composite z-score was 1.31 in the test on Sam68 (KHDRBS1), -0.249 in test [7] and 1.18 in test [8]. In addition, the composite Z-score in test [1] is -0.399 (inactive).

On to `C=C[C@H](C)[C@@H](OC(=O)Nc1ccc(SC)cc1)c1ccc(OCCO)cc1`, for which the composite z-score in the test with Albumin (Bos taurus) is 0.312; in test [2], 0.137; in test [3], -0.0008; in test [4], 0.397; in test [5], 1.59; in test [6] it was 0.471. Besides, the composite z-score in the test on Sam68 (KHDRBS1) came out at 0.157; in test [7], 0.28; in test [8] it was 0.272. Besides, the composite Z-score in [1] was 0.794 (inactive).

As for `CCc1cccc(NC(=O)O[C@H]2[C@H](OC(=O)Nc3ccccc3-c3ccccc3)[C@H](OC(=O)Nc3ccccc3-c3ccccc3)[C@@H](OC)O[C@@H]2CO)c1`, the composite z-score is 0.715 with Albumin (Bos taurus); 0.122 in [2]; -0.0273 in [3]; 0.728 in test [4]; 2.04 in test [5]; 0.0611 in test [6]. Besides, the composite z-score in the test with Sam68 (KHDRBS1) was determined as 1.28; in test [7], 0.478; in [8] it was 1.12. The composite Z-score in test [1] was 0.814 (inactive).

As for `CC1C2C(CCCO)=CC(C3C(=O)N(C)C(=O)C23)N1Cc1cccc(OC(F)(F)F)c1` (stereo not given), the composite z-score with Albumin (Bos taurus) came to 1; in test [2], 0.126; in [3] it was 0.0083; in test [4], 0.854; in [5], 2.43; in test [6] it was 0.267. Further, the composite z-score in the test with Sam68 (KHDRBS1) is 1.29; in [7], -0.262; in test [8] it was 0.96. For the same compound, the composite Z-score in test [1] is -0.0186 (inactive).

Consider `COCCOC(=O)N1C(=O)[C@@]2(c3cc(C#CCC(C(=O)OC)C(=O)OC)ccc31)[C@H](C(N)=O)[C@H]1C(=O)O[C@H](c3ccccc3)[C@H](c3ccccc3)N1[C@@H]2c1ccccc1OCCO`, for which the composite z-score was 0.653 with Albumin (Bos taurus); -0.0565 in test [2]; 0.201 in test [3]; 0.593 in test [4]; 0.882 in [5]; -0.155 in [6]. Besides, the composite z-score in the test with Sam68 (KHDRBS1) was 1.32; in test [7], 1.1; in test [8], 1.15. The composite Z-score in test [1] is -0.145 (inactive).

As for `Cc1ccc(S[C@]2(C(=O)NCC(C)C)CC(=O)N(C(C)C)[C@@H]2c2ccc(CO)cc2I)cc1`, the composite z-score was -0.0268 with Albumin (Bos taurus); -0.019 in test [2]; -0.057 in test [3]; 0.56 in test [4]; 1.07 in [5]; 0.801 in test [6]. Also, the results for the composite z-score (in the test on Sam68 (KHDRBS1); in test [7]; in test [8]) were -0.236, -0.802 and -1.16, respectively. For the same compound, the composite Z-score in [1] is 0.849 (inactive).

For the compound `COC(=O)[C@H]1N=C(c2ccc(OCCCO)cc2)O[C@H]1c1ccccc1N=[N+]=[N-]`, the composite z-score in the test with Albumin (Bos taurus) is 0.177; in test [2] it was 0.156; in test [3], 0.273; in test [4], 0.574; in [5], 2.51; in test [6], 0.285. The composite z-score is 0.342 in the test with Sam68 (KHDRBS1), 0.158 in test [7] and 0.656 in test [8]. Moreover, the composite Z-score in test [1] is 0.408 (inactive).

Regarding `[N-]=[N+]=NCc1ccccc1[C@H]1OC(c2ccc(OCCCO)cc2)=N[C@@]1(CCS(=O)(=O)c1ccccc1)C(=O)O`, the composite z-score is 0.952 with Albumin (Bos taurus); 0.212 in test [2]; -0.118 in [3]; 0.754 in [4]; 2.12 in [5]; 0.0621 in test [6]. Further, the composite z-score with Sam68 (KHDRBS1) was 0.367; in [7], -0.692; in test [8], 0.399. The composite Z-score in test [1] is 0.177 (inactive).
